Screening data as filed in PubChem BioAssay.
Most compounds without a hit are left out; they make up all but 6% or so of the library.
D1 PAM = human D1 dopamine receptor positive modulation. P21728. AID 504651. potentiation, % at 10 µM. hit rate 0.036% among 360,000. HEK293 TREx D1 cells, calcium flux, dopamine EC20 potentiation; in the data active = potentiation above about 30%; also: 0% is about no effect
DRD3 antagonist = D3 dopamine receptor (human) antagonism; P35462; max response, negative = inhibition, %; hit rate 2.5% among 360,000; D3R cells, DiscoveRx beta-arrestin luminescence, antagonist mode; active compounds read low; in the data active = max response below about -50%; inconclusive = no clear call, values can overlap the other calls; also: % is scaled to controls: 0 for no effect and ±100 for the full control effect
Target sequence (P35462 whole entry, looked up): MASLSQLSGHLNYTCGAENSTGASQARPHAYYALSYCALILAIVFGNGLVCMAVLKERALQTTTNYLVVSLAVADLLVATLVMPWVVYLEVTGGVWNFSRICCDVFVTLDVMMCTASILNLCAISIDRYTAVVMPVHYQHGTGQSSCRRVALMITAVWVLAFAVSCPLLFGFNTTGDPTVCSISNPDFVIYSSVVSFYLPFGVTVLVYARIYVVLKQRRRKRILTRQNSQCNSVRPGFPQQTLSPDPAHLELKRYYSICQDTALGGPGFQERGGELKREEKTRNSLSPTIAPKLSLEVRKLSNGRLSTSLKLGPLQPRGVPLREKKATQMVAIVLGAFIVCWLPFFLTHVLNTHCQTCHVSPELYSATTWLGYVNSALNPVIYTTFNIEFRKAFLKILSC
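Cells expressing the human receptor were seeded at 1500 cells/well, incubated overnight at 37 degrees C in 5% CO2, then exposed to library compounds with dopamine controls for 90 minutes at 37 degrees C before luminescent detection.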
D1 ag = activates the human D1 dopamine receptor; HEK293 T-REx D1 cells, calcium flux, agonist mode; activation, % at 2 µM; hit rate 1% among 360,000; in the data active = activation above about 30%; also: 0% is about no effect
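Tetracycline-induced HEK293 TREx D1 cells, force-coupled to calcium signalling, were dye-loaded with a no-wash calcium kit. Compound was pin-added after a 10 s baseline. Fluorescence was read kinetically at 1 cycle/s for 180 s, with calcium rises flagged as agonism.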
DRD3 agonist = activates the human D3 dopamine receptor. P35462. D3R DiscoveRx beta-arrestin cells, luminescence, 90 min. max activation, %. hit rate 0.58% among 410,000; in the data active = max activation above about 30%; also: 0% is about no effect
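Cells at 1500/well, incubated overnight, then treated with pinned compounds (dopamine as control) for 90 min at 37 degrees C. DiscoveRx reagent added for 30 - 60 minutes at room temperature; luminescence read.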
D1 antag = human D1 dopamine receptor antagonism; activity change, negative = inhibition, % at 10 µM; hit rate 3.2% among 360,000; AID 504652; P21728; HEK293 TREx D1 cells, calcium flux, dopamine EC80; active compounds read low; in the data active = activity change below about -30%; also: % is scaled to controls: 0 for no effect and ±100 for the full control effect
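Calcium flux readout: force-coupled, inducible Hek293 Trex D1 line, cells induced overnight at 30 C with tetracycline, dye-loaded 30–90 min at RT. Antagonism scored against EC80 dopamine challenge given 180 s after compound.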
* marks the source's active call; other numbers are inactive results; ! = a repeat was not active.

CC(C)c1ccc2c(c1)C(N1CCNCC1)Cc1ccc(F)cc1S2 (stereo not given) was read as DRD3 antagonist -63* and DRD3 agonist -10.
CCN(CC)S(=O)(=O)c1nnc(NC(=O)COc2cccc(C)c2)s1 was read as D1 PAM -1, D1 ag 0, DRD3 agonist -7 and D1 antag -14.
For CCOC(=O)C1CCCN(C(=O)c2cc3nc(-c4ccc5c(c4)OCO5)cc(C(F)(F)F)n3n2)C1 (stereo not given) the results were D1 PAM -4, DRD3 antagonist 47, D1 ag 3, DRD3 agonist 120* and D1 antag -11.
COc1ccc(NC(=O)COc2ccc(C)nc2[N+](=O)[O-])cc1S(N)(=O)=O was read as D1 PAM -1, DRD3 antagonist -20, D1 ag 0, DRD3 agonist -1 and D1 antag -40*.
`Cc1cccc(C(=O)OCC(=O)N(CC(C)C)c2c(N)n(Cc3ccccc3)c(=O)[nH]c2=O)c1C` gave D1 PAM 0, DRD3 antagonist -3, D1 ag -1, DRD3 agonist 2 and D1 antag 15.
Screening COc1cc(-c2nnc(-c3ccc(N4CCOCC4)cc3)o2)cc(OC)c1OC returned D1 PAM 1, DRD3 antagonist 24, D1 ag 2, DRD3 agonist 38* and D1 antag -20.
Screening Cc1oc(-c2ccccc2Cl)nc1Cn1c(SCc2cccc(F)c2)nc2cccnc21 returned D1 PAM 4, D1 ag 13, DRD3 agonist 44* and D1 antag 7.
c1ccc(CN2CCN(Cc3nnc(-c4ccccc4)o3)CC2)cc1 was read as D1 PAM -2, DRD3 antagonist 3, D1 ag 2, DRD3 agonist -2 and D1 antag -13.
`O=C(C1CCN(S(=O)(=O)c2cccc3nsnc23)CC1)N1CCc2ccccc21` gave DRD3 antagonist -3 and DRD3 agonist -4.
Cc1occc1C(=O)Nc1nnc(C(F)(F)F)s1 was read as D1 PAM 1, DRD3 antagonist -30, D1 ag 9, DRD3 agonist 12 and D1 antag -30*.
`COc1ccccc1N1CCN(C(CNS(=O)(=O)c2cccs2)c2cccnc2)CC1` (stereo not given) gave D1 PAM -6, DRD3 antagonist -50*, D1 ag 2, DRD3 agonist -7 and D1 antag -2.
O=C(COCC(=O)N1CCOCC1)N1CCOCC1 was read as D1 PAM -3, DRD3 antagonist 10, D1 ag 2, DRD3 agonist 5 and D1 antag -8.
`CCOC(=O)c1c(NC(=O)COc2ccccc2F)sc2c1CC(C)(C)NC2(C)C` gave D1 PAM 36*, DRD3 antagonist 18, D1 ag 3, DRD3 agonist 7 and D1 antag 12.
Screening C=CCn1c(SCC(=O)N2CCCC2=O)nc2sc(CC)cc2c1=O returned D1 PAM -2, DRD3 antagonist 62, D1 ag 7, DRD3 agonist 12 and D1 antag 4.
For CCc1[nH]nc2c1C1(CCOC1C)C(C#N)=C(N)O2 (stereo not given) the results were D1 PAM 4, DRD3 antagonist -57*, D1 ag 3, DRD3 agonist -8 and D1 antag -8.
CCc1nc2ccc(C(=O)NCCC(C)C)cn2c1N(C)Cc1nccs1 was read as DRD3 antagonist -23 and DRD3 agonist -5.
NC(=O)C1CCN(CCC(=O)Nc2ccc3c(c2)CCC3)CC1 was read as D1 PAM -1, DRD3 antagonist -18, D1 ag 0, DRD3 agonist -2 and D1 antag -18.
O=C(NCCS(=O)(=O)N1CCN(c2ccc(F)cc2)CC1)c1ccco1 was read as D1 PAM 1, DRD3 antagonist inconclusive, D1 ag 2, DRD3 agonist -24 and D1 antag -42*.
For Cc1ccc(-c2ccc(/C=N/N=C3/NC(=O)C(CC(=O)O)S3)o2)c([N+](=O)[O-])c1 (stereo not given) the results were D1 PAM 1, DRD3 antagonist -79*, D1 ag -1, DRD3 agonist -3 and D1 antag -5.
For Cc1c(Cc2c(C)n(C)n(-c3ccccc3)c2=O)c(=O)n(-c2ccccc2)n1C the results were D1 PAM 3, DRD3 antagonist 1, D1 ag 1, DRD3 agonist 2 and D1 antag 5.
Cc1ccc(S(=O)(=O)N2CC=C(c3c(C)n(CC(=O)N4CCCC4)c4ccccc34)CC2)cc1C was read as D1 PAM -4, D1 ag 4, DRD3 agonist -6 and D1 antag 2.
